# The source made the active and inactive calls. Unless noted, the rule behind the calls is not given here.
# Experiments:
# [1] = tested on: XIP peptide (Xip251-270) binding; assay: XIP fragment 251-270 binding compounds – biochemical, small-molecule microarray, fluorescence 635/667 nm, 0.1 µg/mL protein, primary screen (AID 1182); settings: fluorescent protein binding, 635 nm, higher = more signal, called active from +8 up or from −8 down
# XIP peptide (Xip251-270) = assay: compounds binding XIP fragment 251-270 – biochemical, small-molecule microarray, fluorescence 635/667 nm, 0.5 µg/mL protein, primary screen (AID 1183); settings: fluorescence 635 nm, higher = more signal
# [2] = blood-stage malaria parasite viability loss – strain 3D7, DAPI fluorescence, 100 nL, primary screen (AID 1184);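 note: parasites grown inside human red blood cells in medium with human serum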; settings: P. falciparum 3D7 growth, 3 d, higher = more signal
# [3] = molecular target: Homeobox protein Hox-A13 (Mus musculus) (UniProt Q62424); assay: disruptors of Hoxa13 oligonucleotide interaction – biochemical, fluorescence polarization, labeled oligonucleotide, primary screen (AID 1185); settings: Hoxa13:DNA binding, 15 min, higher = more signal, called active from +8 up or from −8 down
# [4] = blockers of DNA damage checkpoint Chk1 activation – imaging, HeLa, hydroxyurea, phospho-Chk1 antibody, percent positive cells, primary screen (AID 1186); settings: hydroxyurea-induced phospho-Chk1 immunofluorescence imaging, higher = more signal
# [5] = blockers of DNA damage checkpoint Chk1 activation – imaging, HeLa, hydroxyurea, phospho-Chk1 nuclear intensity, primary screen (AID 1187); settings: hydroxyurea-induced phospho-Chk1 immunofluorescence imaging, higher = more signal
# Sequence of Homeobox protein Hox-A13 (Mus musculus) (Q62424 whole entry, looked up): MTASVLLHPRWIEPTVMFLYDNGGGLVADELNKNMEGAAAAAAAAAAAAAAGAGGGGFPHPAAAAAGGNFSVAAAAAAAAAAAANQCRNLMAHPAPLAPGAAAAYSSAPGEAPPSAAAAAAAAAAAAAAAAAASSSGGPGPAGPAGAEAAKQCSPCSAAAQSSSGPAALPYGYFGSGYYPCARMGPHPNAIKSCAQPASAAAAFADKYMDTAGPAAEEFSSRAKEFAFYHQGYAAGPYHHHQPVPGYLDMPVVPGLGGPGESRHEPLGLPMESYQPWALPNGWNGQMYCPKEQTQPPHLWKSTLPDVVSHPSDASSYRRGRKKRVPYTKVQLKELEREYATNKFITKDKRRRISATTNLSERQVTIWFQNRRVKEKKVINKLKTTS
Structure (SMILES),composite z-score [1],composite z-score (XIP peptide (Xip251-270)),z-score [2],z-score [3],z-score [4],z-score [5]
Cc1cc(C)cc(N2C(=O)CS(=O)(=O)C2c2cccc([N+](=O)[O-])c2)c1 (stereo not drawn),2.64 (inactive),0.0376,0.494,-0.0181 (inactive),-0.0327 (inactive),0.353 (inactive)
CCOC(=O)C1=C[C@@H](CC)N(S(=O)(=O)c2ccc(C)cc2)[C@H]1c1ccccc1,0.54 (inactive),0.208,-1.81,-2.63 (inactive),0.553 (inactive),0.54 (inactive)
NCCCCCCNC(=O)[C@H]1C[C@H]2C(=O)NCC(=O)N2[C@H]1c1cccc(OCCO)c1,2.26 (inactive),0.814,0.005,-2.07 (inactive),0.234 (inactive),0.495 (inactive)
CC(=O)NCCCC[C@@H]1NC(=O)[C@H]2C[C@@H](C(=O)NCCCCCC[N+](C)(C)C)[C@@H](c3cccc(OCCO)c3)N2C1=O,1.87 (inactive),0.893,-1.26,-4.59 (inactive),-0.372 (inactive),-0.255 (inactive)
CC(C)c1ccc(NN2C(C(O)c3c(F)cccc3Cl)C=CC3C(=O)N(c4ccccc4)C(=O)C32)cc1 (stereo not drawn),0.38 (inactive),0.748,-0.668,-1.64 (inactive),0.561 (inactive),0.539 (inactive)
COc1c(C)cc(-c2cc3c(c(-c4ccc(Oc5ccccc5)cc4)n2)[Si](C(C)C)(C(C)C)OC3)cc1C,-0.631 (inactive),-0.466,-0.898,-0.746 (inactive),0.621 (inactive),0.37 (inactive)
O=C1OCCC=C[C@H]2OC34C=CCN(Cc5ccccc5)C(=O)[C@H]3N(CCCCCCO)C(=O)[C@@H]4C12 (stereo partly drawn),-0.271 (inactive),0.8,0.0921,-4.32 (inactive),0.249 (inactive),0.489 (inactive)
COc1ccc(NN2C(C(O)c3ccc(OC)c(OCc4ccccc4)c3)C=CC3C(=O)N(C4CCCCC4)C(=O)C32)cc1 (stereo not drawn),-0.137 (inactive),0.628,-1.02,-1.81 (inactive),-0.487 (inactive),-0.892 (inactive)
O=C(NCc1ccccc1)[C@]1(CCS(=O)(=O)c2ccccc2)N=C(c2ccc(OCCCO)cc2)O[C@@H]1c1ccccc1,0.605 (inactive),0.678,-2.18,-1.13 (inactive),-0.362 (inactive),-0.255 (inactive)
COc1ccc(C(=O)Nc2cccc(CN3C(=O)[C@@]4(O[C@@H](CCn5cc(CCO)nn5)[C@H]([Si](C)(C)c5ccc(OC)cc5)[C@H]4C)c4ccccc43)c2)cc1,0.201 (inactive),0.393,-2.65,-3.85 (inactive),0.103 (inactive),0.199 (inactive)
C=CCC(OC(C)=O)[C@@H]1[C@@H](N(Cc2cccc3ccccc23)C(=O)c2cccc3ccccc23)c2cc(OCCCO)ccc2N1C(=O)c1ccc2ccccc2n1 (stereo partly drawn),0.376 (inactive),0.343,-1.29,-2.11 (inactive),0.316 (inactive),0.545 (inactive)
COc1ccc(C#Cc2ccc3c(c2)[C@]2(C(=O)N3)[C@H](c3ccc(O)cc3)N3[C@H](c4ccccc4)[C@H](c4ccccc4)OC(=O)[C@H]3[C@@H]2C(=O)NC[C@H](O)c2ccccc2)cc1,0.265 (inactive),0.707,-1.05,-0.173 (inactive),0.0646 (inactive),0.385 (inactive)
C=C[C@H](COC(C)=O)N(Cc1ccc(OC(C)=O)c(OC)c1)S(=O)(=O)c1ccc(Br)cc1,0.353 (inactive),0.713,0.371,-5.58 (inactive),-0.245 (inactive),-0.314 (inactive)

# Reference: PubChem BioAssay
